Assay results published in PubChem BioAssay (NCI).
About 83,000 compounds went through this panel and 20% of them were active in at least one assay; those are over-represented in the sample as a whole.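 Step 1: grow cells in 96-well plates. Step 2: add test compound at a single concentration. Step 3: incubate 48 h. Step 4: record percent growth.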 Values without a mark were called inactive. Activity calls are given as the source filed them. The calls were made as follows: active = growth percent below 10; inactive = the rest.

What was measured:
Test in all cases: NCI-60 one-dose screen, 48 h (100 = growth as untreated, 0 = no growth, -100 = all killed)
SK-MEL-2 melanoma = conditions: 10 µM unless noted
EKVX NSCLC = conditions: 10 µM unless noted
SN12C renal = conditions: 10 µM unless noted
UO-31 renal = conditions: 10 µM unless noted
TK-10 renal = conditions: 10 µM unless noted
ACHN renal = conditions: 10 µM unless noted
A498 renal = conditions: 10 µM unless noted
CCRF-CEM leukemia = conditions: 10 µM unless noted
MOLT-4 leukemia = conditions: 10 µM unless noted
SR leukemia = conditions: 10 µM unless noted
RPMI-8226 leukemia = conditions: 10 µM unless noted
OVCAR-8 ovarian = conditions: 10 µM unless noted
OVCAR-5 ovarian = conditions: 10 µM unless noted
OVCAR-4 ovarian = conditions: 10 µM unless noted
SK-OV-3 ovarian = conditions: 10 µM unless noted
IGROV1 ovarian = conditions: 10 µM unless noted
HS 578T breast = conditions: 10 µM unless noted
NCI/ADR-RES ovarian = conditions: 10 µM unless noted
CAKI-1 renal = conditions: 10 µM
OVCAR-3 ovarian = conditions: 10 µM unless noted

SMILES | growth (SK-MEL-2 melanoma) | growth (EKVX NSCLC) | growth (SN12C renal) | growth (UO-31 renal) | growth (TK-10 renal) | growth (ACHN renal) | growth (A498 renal) | growth (CCRF-CEM leukemia) | growth (MOLT-4 leukemia) | growth (SR leukemia) | growth (RPMI-8226 leukemia) | growth (OVCAR-8 ovarian) | growth (OVCAR-5 ovarian) | growth (OVCAR-4 ovarian) | growth (SK-OV-3 ovarian) | growth (IGROV1 ovarian) | growth (HS 578T breast) | growth (NCI/ADR-RES ovarian) | growth (CAKI-1 renal) | growth (OVCAR-3 ovarian)
CC1=CC(=O)CC(C)(C)[C@@]1(O)/C=C/C(C)=C\C(=O)O | -52.4% (active) | -29.6% (active) | -15.1% (active) | -31.6% (active) | -25.5% (active) | -7.21% (active) | -72.7% (active) | 0.0714% (active) | -9.99% (active) | 0.555% (active) | -28.4% (active) | -11.9% (active) | -25% (active) | -15.9% (active) | -22% (active) | -12.5% (active) | -8.17% (active) | -15.6% (active) | – | –
O=C1NC(=O)/C(=C/c2ccc(OCc3cc4ccccc4nc3Cl)cc2)S1 | 112% | 99.3% | 95.9% | 80.6% | 110% | – | 100% | 88.9% | 101% | 91% | 78.7% | 99% | 114% | 93.5% | 109% | 108% | 111% | 100% | 97.1% | 104%
C#Cc1ccc(NC(=O)c2ccc(/C=C/C(=O)c3nccn3C)cc2)c(F)c1 | 103% | 36% | 16.3% | 41.8% | 89.4% | – | 78.7% | 7.54% (active) | 16.2% | 8.09% (active) | -5.69% (active) | 21.4% | 40.7% | 42.3% | 65.3% | 23.9% | 51.4% | 10.8% | 37.3% | 12.6%
COc1c([C@@H](CC(C)C)OC(C)=O)ccc2c1C(=O)OCc1cc(C)cc(O)c1O2 | 22.2% | 37.6% | 27.8% | 32.3% | 33.6% | 16.1% | 61.5% | 31.4% | 21.3% | 19.1% | 27.6% | 21.2% | 69.4% | 25.9% | 24.3% | 44% | 45.9% | 12.6% | – | 43%
C#C[C@]1(O)CC[C@H]2[C@@H]3CC=C4c5sc(C6CCOCC6)nc5CC[C@]4(C)[C@H]3CC[C@@]21C | 94.6% | 84.2% | 82.9% | 83.9% | 113% | – | 96.9% | 52.3% | 38.3% | 58.6% | – | 83.8% | 88.6% | 89.7% | – | 90.8% | 66.9% | 80.6% | 84.5% | 94.2%
O=C(CCCCCCN1CC(=O)N2[C@@H](c3cc(F)cc(F)c3)c3[nH]c4ccccc4c3C[C@H]2C1=O)NO | – | 78.9% | 71.9% | 61.6% | 69.6% | 88.8% | 77.6% | 16.5% | 14.2% | 26% | 24.2% | 45% | 66.4% | 69.4% | 60.9% | 49.1% | 61.6% | 91.5% | 64.7% | 55.8%
O=C(NCCCNc1cc(-c2cn(-c3ccccc3)nc2-c2cccc(O)c2)ccn1)Nc1ccc(F)cc1 | – | 33.8% | 31.1% | 6.93% (active) | 65% | 24.8% | -6.39% (active) | 11% | 4.57% (active) | 17.4% | -31.1% (active) | 21.2% | 37.8% | 30.9% | 31.5% | 19.2% | -21.4% (active) | 20.9% | 12.8% | 28.4%
COc1cc(C(=O)c2cc(C(C)=O)c3c4ccccc4ccn23)cc(OC)c1OC | 51.5% | – | 74.4% | 43.3% | 70.3% | 71.8% | 34% | 48.9% | 34.6% | 16.8% | 52.3% | 62.9% | 69.9% | 69.1% | 56.2% | 52.6% | 40.5% | 27.9% | 30.2% | –
CCN1C(=O)N(CC)C2SC(N/N=C/c3ccccc3F)=NC21 (configuration not stated) | 12% | – | 34.6% | 50.2% | 87.7% | 34.4% | -22.1% (active) | 20% | 15.5% | 18.7% | 20.3% | 3.86% (active) | 47.5% | – | 30.4% | 28.3% | 11.9% | 5.59% (active) | 31.3% | –
C=CCn1c(SCC(=O)Nc2cccc(C(=O)/C=C/c3ccc(Cl)cc3)c2)nc2ccccc2c1=O | – | 99.5% | 86.2% | 67.6% | 96.4% | 90.6% | 78% | 96.6% | 94% | 21% | 9.15% (active) | 95% | 97.9% | 87.6% | 110% | 96.4% | 87.3% | 91% | 76.8% | –
O=c1[nH]c2cc(Cl)ccc2n1C1CCN(c2ccc3nnc(Cl)n3n2)CC1 | 93.1% | – | 95.3% | -30.9% (active) | 92.9% | 88.2% | 61.5% | 89% | 101% | 81.8% | 90.9% | 93.4% | 95.5% | 88.7% | 77.5% | 96.6% | 87.7% | 99.9% | 78.6% | –
CCN1C(=O)N(CC)C2SC(N/N=C/c3cccs3)=NC21 (configuration not stated) | 13.5% | – | 29.9% | 53.4% | 84.5% | 32.9% | -23% (active) | 17.8% | 13.3% | – | 23.3% | -4.75% (active) | 43.6% | 62.5% | 31.9% | 23.7% | 15.4% | -0.335% (active) | 27.1% | –
ClC(Cl)c1nc(-c2cccs2)n2nc(-c3ccccc3)cc2n1 | – | -26.8% (active) | 50.6% | -53.7% (active) | -10.8% (active) | -23.5% (active) | -78.5% (active) | 67.9% | 44% | 58.1% | -25.6% (active) | 12% | -8.51% (active) | 10.7% | 20.2% | 47.2% | -21.1% (active) | -20.7% (active) | -15% (active) | -37.4% (active)
O=C1CC2(CCOCC2)Oc2ncccc21 | – | 93.5% | 33.1% | 101% | 60.5% | 36.3% | 99.6% | 0.712% (active) | 13.5% | 15% | 5.53% (active) | 90.9% | 52.6% | 102% | 120% | 8.85% (active) | 95.2% | 104% | 94.2% | -54.4% (active)
C=C(C)C(=O)O[C@H]1C[C@@]2(C)OC(=CC2=O)/C(C)=C\[C@H]2OC(=O)C(=C)[C@H]12 | -28% (active) | 21.1% | – | -88.9% (active) | -76.3% (active) | -11.7% (active) | 21% | -31.8% (active) | -4.17% (active) | -19.6% (active) | -15.3% (active) | 4.8% (active) | -56.4% (active) | 36.1% | – | 7.34% (active) | 21.9% | 15.7% | 5.49% (active) | -72.1% (active)
CNC(=O)c1cc(Oc2ccc3nc(NC(=O)c4cccc(C(F)(F)F)c4)sc3c2)ccn1 | – | 101% | 96% | 99.1% | 116% | 102% | 87.3% | 109% | 107% | 111% | 112% | 106% | 97.7% | 101% | 111% | 107% | 102% | 101% | 93.6% | –
